Source: PubChem BioAssay
The list is not random: actives were taken first. Their share in the collection is about 10%.
SW480 rerep: DNA re-replication induction in SW480 cells; SW480 DNA re-replication, Hoechst DNA content imaging, 48 h; Potency, µM (highest dose often 46.1 µM), for inactives: top-dose re-replication activation, actives largely listed as activators; 340,000 compounds, 1.8% hits; also: % of control where 0% means no effect; nearly all actives have a fitted effect of over 55% in size
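250 cells/well; 23 nL cpd via pin tool; 48 hr, 37 C, 5% CO2; Hoechst 40 min; imager read of total nuclear intensity, ex 405/em 500-530 nm.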
MCF10A rerep: inducers of DNA re-replication in MCF 10A breast cells. AID 624296. MCF 10A DNA re-replication, Hoechst nuclear intensity, 48 h. 350,000 compounds, 2.9% hits. Potency, µM (doses to about 46.1 µM), for the others: at the top dose activity, positive = re-replication, hits mostly activators; also: % of control where 0% means no effect; nearly all actives have a fitted effect of over 50% in size
ELG1 repair inh: inhibitors of ELG1-dependent DNA repair in HEK293T cells | HEK293T ELG1-luciferase reporter, luminescence, 16 h; DNA damage induced by 5-fluorouridine | Potency, µM (series often up to 46.1 µM), for inactives: at the top dose activity change, negative = inhibition, most hits filed as inhibitors | 330,000 compounds, 2.3% hits | AID 504467; also: % is scaled to controls: 0 for no effect and ±100 for the full control effect; nearly all actives have a fitted effect of over 55% in size
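HEK293T cells expressing luciferase-tagged ELG1 (2,000/well) received 5-Fluorouridine plus compound or DMSO for 16 hr at 37 °C. Luciferase was read by ONE-Glo luminescence after 30 min at room temperature.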
VP16 counter: inhibits Gal4-VP16 luciferase reporter, ROR gamma counter-screen | Drosophila S2 Gal4-VP16 UAS-luciferase, luminescence, 20 h | 310,000 compounds, 3.5% hits | Potency, µM (highest dose often 53.6 µM), for the others: at the highest dose activity, negative = inhibition, actives largely listed as inhibitors | AID 2546;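 also: Gal4-VP16 expression switched on by copper sulfate through the metallothionein promoter; % is scaled to controls: 0 for no effect and ±100 for the full control effect; nearly all actives have a fitted effect of over 50% in size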
RORg inh: inhibitors of mouse ROR gamma transcriptional activity; Potency, µM (highest dose often 53.6 µM), without a hit: at the top dose activity change, negative = inhibition, most hits filed as inhibitors; P51450; Drosophila S2 Gal4-RORgamma UAS-luciferase reporter, 20 h; AID 2551; 310,000 compounds, 5.4% hits; also: % is scaled to controls: 0 for no effect and ±100 for the full control effect; nearly all actives have a fitted effect of over 60% in size
Target sequence (P51450 whole entry, looked up, the tested form may be a part): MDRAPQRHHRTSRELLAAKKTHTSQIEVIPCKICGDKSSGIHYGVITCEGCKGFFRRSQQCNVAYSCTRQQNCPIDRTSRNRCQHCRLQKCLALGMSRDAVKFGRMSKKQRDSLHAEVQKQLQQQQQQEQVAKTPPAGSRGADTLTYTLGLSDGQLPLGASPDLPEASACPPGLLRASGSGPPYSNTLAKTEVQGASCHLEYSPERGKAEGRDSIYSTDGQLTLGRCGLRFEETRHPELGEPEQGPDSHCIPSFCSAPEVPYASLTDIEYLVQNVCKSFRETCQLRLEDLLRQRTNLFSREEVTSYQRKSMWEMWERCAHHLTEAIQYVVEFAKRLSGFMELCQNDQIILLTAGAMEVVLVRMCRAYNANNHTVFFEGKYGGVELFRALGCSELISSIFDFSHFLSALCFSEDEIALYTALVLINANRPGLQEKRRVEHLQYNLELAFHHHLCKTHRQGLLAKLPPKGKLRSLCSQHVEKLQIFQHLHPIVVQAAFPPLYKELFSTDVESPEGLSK
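Stably transfected Drosophila Schneider cells are the test system, with ROR gamma fused to Gal4 and luciferase under UAS control; luminescence is read after 20 hr of 700 uM copper sulfate induction at ambient temperature.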
Starred values were filed as active, the others as inactive; u = inconclusive; x = no result shown; ! = a repeat was not active; [ ] = another dose, or the depositor's remark. Calls follow the shape of the dose curve; as a rule, active = well fitted curve in the direction sought with a large enough effect; inconclusive = small, poorly fitted or top-dose-only effect, or another doubt; inactive = no such curve, though single readings can be large; an effect the other way counts as inactive or inconclusive. Potency is read from the fitted curve at half-maximal effect.

SMILES | SW480 rerep | MCF10A rerep | ELG1 repair inh | VP16 counter | RORg inh
O=C(OCc1ccc(F)cc1)c1ccc2c(c1)-c1ccccc1C2=O | -1% | u | u | -1% | 10%
C[C@H](CO)N1C[C@H](C)[C@@H](CN(C)S(=O)(=O)c2cccs2)Oc2ccc(NS(=O)(=O)c3ccccc3)cc2C1=O | 0% | 0% | 9.2µM* | x | x
O=C1C(C=Nc2ccccc2)=C(O)c2ccccc21 | -6% | -3% | u | 11µM* | u
CC1=NN(C(N)=S)C(=O)C1N=Nc1cccc(Cl)c1C (centres undefined) | 2% | 9% | u | 1µM* | 0.35µM*
Cc1ccc2c(c1)-n1c(nc3ccccc3c1=O)C(Cc1ccccc1)NC2=O (centres undefined) | x | x | 3% | x | x
CC1(C)CC2CC(C)(CN2C(=O)NC(=O)c2ccccc2)C1 (centres undefined) | 0% | 3% | 5% | 1% | -20%
C=C[C@](C)(O)CCC1C(=C)CC(OC(C)=O)C2C(C)(C)CCCC12C (some centres undefined) | x | x | x | -17% | 1.1µM*
COc1ccc(NC(=O)c2ccc[n+]([O-])c2)cc1 | -5% | 0% | 7% | 5% | -4%
O=C(NCc1ccc(Cl)cc1)c1cc2ccccc2oc1=O | -5% | 5% | u | -12% | -31%
FC(F)Sc1ccc(-n2c(-c3ccc(Cl)cc3)c[n+]3c2CCC3)cc1 | 18% | u | u | -9% | 15%
O=c1[nH]c(C2CCN(S(=O)(=O)Cc3ccccc3)CC2)nc2c1nnn2Cc1cccc(Cl)c1 | u | u | -8% | -20% | 1%
Oc1ccc2ccccc2c1/C=C/c1ccc2c(Br)cc(Br)c(O)c2n1 | 18µM* | 8.2µM* | x | x | x
O=C(CSc1n[nH]c(-c2cccs2)n1)N1CCCc2ccccc21 | -5% | 3% | 3% | 1% | u
Cc1cc(SCC(=O)NCC2CCCO2)nc2ccccc12 (centres undefined) | -4% | 9% | 1% | -1% | 8%
COc1ccc(C(=O)c2ccc(OC)c(OC)c2OC)cc1 | 5.8µM* | 3.7µM* | x | x | x
COc1cccc(-c2nc(CS(=O)(=O)CC(=O)NCCc3cc(OC)ccc3OC)c(C)o2)c1 | 0% | 5% | 21µM* | -8% | -5%
CN(Cc1ccc(Cl)s1)C(=O)CCl | u | u | 11% | -76% | 10µM*
Cc1ccc2c(CN3CCCCC3)cc(=O)oc2c1C | -5% | u | u | 8% | -2%
Cc1nnc(NC(=O)c2ccc(S(=O)(=O)N3CCc4ccccc4C3)cc2)o1 | 2% | -6% | u | 5µM* | 1.3µM*
COc1ccc(/C=C/C(=O)Nc2ccccc2Cl)cc1S(=O)(=O)N1CCOCC1 | -2% | 2% | -13% | 0% | u
COc1ccc(/C=N/n2cc(-c3ccccc3)nc2N)cc1 | u | 23µM* | 11% | -3%[0.365 µM] | u
CCOC(=O)c1cccc(NC(=S)NCc2ccc(C)cc2)c1 | -8% | -4% | 10% | u | 10µM*
Cc1ccc(C)n1-c1ccc(-c2ccnc(N)n2)cc1 | u | u | u | 2% | -14%
COC(=O)c1ccc(/C=C/c2c(-c3ccsc3)sc3ccccc23)cc1 | 4.1µM* | 16µM* | -4% | -1% | 22%
Cc1onc(-c2ccccc2)c1C(=O)Nc1nnc(C(C)C)s1 | -18% | -1% | -14% | -18% | -33%
SMILES | SW480 rerep | MCF10A rerep | ELG1 repair inh | VP16 counter | RORg inh
Cn1ncc(Cl)c1C(=O)Nc1nc2ccc(Cl)cc2s1 | -2% | 7% | u | u | 11µM*
Nc1[nH][nH]c(=O)c1N=Nc1ccccc1 | -3% | 2% | x | x | x
Cc1ccc(NC(=O)COC(=O)C2=NNC(=O)CC2)c(Br)c1 | 9% | u | 19% | x | x
CN(C)c1ccc(C2C=C(c3ccc(Cl)cc3OC(F)F)Nc3ncnn32)cc1 (centres undefined) | 23µM* | 4.1µM* | u | -2% | u
COc1cccc(NC(=S)NCc2cccs2)c1 | -4% | 1% | u | u | 10µM*
Cc1cccc(-n2c(CCc3ccccc3)nnc2SCC(=O)c2ccccc2)c1 | 4% | u | u | 11µM* | u
O=C(Cn1nnc(-c2ccccc2)n1)N/N=C/c1cccc([N+](=O)[O-])c1O | u | 7% | -18% | u | 1.8µM*
Cc1cc(NC(=O)CSc2ccc(-c3nc4cc(C)c(C)cc4[nH]3)cn2)no1 | u | 0.18µM* | u | -16% | -5%
Cc1ccc(-c2nc(C(Cl)Cl)c3ccccc3n2)cc1 | u | u | 23µM* | 8.9µM* | u
COc1cccc(C(=O)NNc2c3ccccc3nc3ccccc23)c1 | -11% | 15% | u | -18% | 22%
COc1ccc(Nc2nc(N)nc(CN3CCC(Cc4ccccc4)CC3)n2)cc1 | 4% | 1% | u | u | 11µM*
COC(=O)c1ccc(C(NC(=O)c2ccco2)[C@]2(C)C[C@H]2C2CCCCC2)cc1 (some centres undefined) | x | x | x | 12% | 14%
C=CCC[C@H](Cc1ccc(F)cc1)C(=O)OC[C@H](Cc1c[nH]c2ccccc12)NC(=O)[C@@H](CC=C)CC(=O)N(CCO)Cc1ccccc1 | u | u | 23µM* | x | x
O=[N+]([O-])c1ccc(CNCc2cc(Cl)ccc2O)cc1 | 11% | 10% | u | x | x
C=CCN1C(=O)N/C(=C/c2ccc(N3CCOCC3)o2)C1=O | 5.8µM* | 5.8µM* | u | 5µM* | 7.1µM*
COc1ccc(C2CC(c3ccccc3)=NN2C(=O)CCC(=O)O)cc1 (centres undefined) | -2% | 5% | 1% | u | u
COCCNC(=O)c1cn(C)c2ccc(S(=O)(=O)N(C)C3CCCCC3)cc2c1=O | -12% | 11% | u | -7% | 20%
OCCN1CCN(c2ncnc3c2sc2nc(N4CCOCC4)c4c(c23)CCC4)CC1 | -2% | -17% | u | -23% | 5%
Cc1cc(C)nc(N/N=C/C2=C(N3CCOCC3)C(=C\c3ccc(Cl)cc3)/CC2)n1 | u | u | u | u | 10µM*
CSCC(C)N1CCC(n2nccc2NC(=O)c2ccccc2C)CC1 (centres undefined) | 2% | -15% | 0% | 2% | 5%
CCOC(=O)N1CCN(Cc2nc(N)nc(Nc3ccc(OC)cc3)n2)CC1 | 2% | -8% | -11% | 15% | 3%
CS(=O)(=O)c1ccc(Sc2nc3ccccc3s2)c([N+](=O)[O-])c1 | 7.3µM* | u | u | 10µM* | 11µM*
CCCCC/C=C\C/C=C\C=C\[C@@H](O)C/C=C\CCCC(=O)O | x | x | x | 5% | 11%
C[C@H](CO)N1C[C@H](C)[C@@H](CN(C)S(=O)(=O)c2cccs2)Oc2ccc(NS(=O)(=O)c3ccc(F)cc3)cc2C1=O | 1% | 5% | 6.5µM* | x | x
CCOC(=O)C(=O)Nc1nnc(CCc2ccccc2)s1 | 0% | u | -2% | -15% | u
COc1ccc(C)cc1NCc1cccc(OC)c1OC | 0% | 3% | 7% | 14% | 18µM*
